The values below come from PubChem BioAssay AID651725 (National Center for Advancing Translational Sciences (NCATS), 2012).

Out of some 360,000 compounds screened, about 2,000 (0.56%) were called active. Inconclusive results (about 2%) are left out. Only a selection was taken, and actives are over-represented in it overall. Unmarked numbers belong to inactive results. Rule as the data show it: active = activity change below about -65%; inconclusive = mostly about -30% to -63%; inactive = weaker than that.
% is scaled to controls: 0 for no effect and ±100 for the full control effect.

The assay deals with Homeobox protein SIX1 (Homo sapiens) + Protein phosphatase EYA2 (Homo sapiens) (UniProt Q15475+O00167). In words: qHTS Assay for Inhibitors of the Six1/Eya2 Interaction. As to conditions: AlphaScreen GST-Six1/His-Eya2 binding, biochemical; stronger effect = lower value. The gist of the method: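 AlphaScreen with GST-Six1 and His-Eya2 (5X mix: 250 nM and 500 nM), glutathione donor and nickel acceptor beads; buffer 50 mM Tris pH 8.0, 300 mM NaCl, 1 mM TCEP; 1 h at 37 C in the dark.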
Sequence of Homeobox protein SIX1 (Homo sapiens) + Protein phosphatase EYA2 (Homo sapiens) (O00167 whole entry, looked up): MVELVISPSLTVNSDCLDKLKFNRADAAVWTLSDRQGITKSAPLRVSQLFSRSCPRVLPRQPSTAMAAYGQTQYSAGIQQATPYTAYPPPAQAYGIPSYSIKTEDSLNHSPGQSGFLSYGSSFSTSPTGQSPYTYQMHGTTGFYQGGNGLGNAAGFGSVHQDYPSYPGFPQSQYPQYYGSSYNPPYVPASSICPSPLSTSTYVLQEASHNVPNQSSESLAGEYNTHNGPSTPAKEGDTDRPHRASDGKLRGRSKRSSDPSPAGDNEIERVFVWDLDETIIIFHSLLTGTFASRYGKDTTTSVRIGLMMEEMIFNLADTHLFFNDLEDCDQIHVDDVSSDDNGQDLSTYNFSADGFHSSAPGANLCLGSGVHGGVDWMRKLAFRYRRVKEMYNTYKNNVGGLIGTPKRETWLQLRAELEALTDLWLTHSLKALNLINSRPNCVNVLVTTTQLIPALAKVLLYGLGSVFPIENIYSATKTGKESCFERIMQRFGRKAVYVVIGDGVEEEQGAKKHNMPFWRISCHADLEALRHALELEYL
Sequence of Homeobox protein SIX1 (Homo sapiens) + Protein phosphatase EYA2 (Homo sapiens) (Q15475 whole entry, looked up): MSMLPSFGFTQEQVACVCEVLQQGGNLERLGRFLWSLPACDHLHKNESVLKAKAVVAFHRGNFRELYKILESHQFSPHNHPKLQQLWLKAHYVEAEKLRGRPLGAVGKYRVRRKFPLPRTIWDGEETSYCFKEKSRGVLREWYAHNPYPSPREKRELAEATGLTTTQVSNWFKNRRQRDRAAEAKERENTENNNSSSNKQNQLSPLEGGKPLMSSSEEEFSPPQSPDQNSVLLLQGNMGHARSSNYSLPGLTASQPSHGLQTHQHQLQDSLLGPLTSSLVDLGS
For `O=S(=O)(NCc1ccccc1)c1ccc(S(=O)(=O)N2CCCC2)cc1`, the activity change is 0%.

Regarding `O=C(Nc1ccccc1F)C1C2C=CC3(O2)C1C(=O)N(c1cccnc1)C3C(=O)NC1CCCCC1` (stereo not given), the activity change is 4.1%. `N#Cc1ccc(OCC(=O)Nc2nc(-c3ccccn3)cs2)cc1`: the activity change was -90% (active). Turning to `C=CCn1c(COc2cccc3cccnc23)nnc1SCC(=O)OC`, the activity change is 0.499%. In the case of `COC(=O)[C@]12CCCCC=C1N(CCC1=CCCCC1)C(=O)[C@H](CC(=O)N1CCSCC1)C2`, the activity change was -5.23%. With `CCCOc1ccc(Cc2c(O)nc(N)[nH]c2=O)cc1C`, the activity change was -5.12%.

With `CCOc1cccc(/C=N/NC(=S)NCCN2CCOCC2)c1O`, the activity change was -92.1% (active). With `Nc1nnnn1/N=C/c1cccc(Br)c1` the figure was -1.52%; with `CCN(CC)c1ccc(NC(=O)c2ccc(Cl)nc2)cc1`, -10.4%. The same measure for `Cc1nn(Cc2ccccc2Cl)c(C)c1NC(=O)Cn1nc([N+](=O)[O-])c(Cl)c1C`: -0.78%; for `O=C(COc1ccc(Cl)cc1)NCc1nnc(SCC(=O)NCC2CCCO2)o1` (stereo not given): 17.7%; for `COc1cc(N2C(=O)CSC2=S)cc(OC)c1OC`: -9.23%. With `O=c1nc2s/c(=C\c3ccco3)c(=O)n2nc1Cc1ccccc1` the figure was -82.8% (active); with `O=C(NCc1ccccn1)c1cnc2sccn2c1=O`, -1.07%. For the compound `Cc1n[nH]c(=O)nc1N/N=C/c1cccs1`, the activity change is -90.5% (active). Turning to `COc1ccc2c(c1)N(C)/C(=C1/SC(=S)N(NC(C)=O)C1=O)S2`, the activity change is -8.77%. With `CC1CN(S(=O)(=O)c2cccc(C(F)(F)F)c2)CN1C(=O)N1CCOCC1` (stereo not given) the figure was -0.306%; with `Cc1nc2ccccc2c(C(=O)O)c1-c1ccccn1`, 7.28%; with `CCCCOCCCNC(=O)C[C@@H]1C[C@@]2(C(=O)OC)CCCCC=C2N(CCC2=CCCCC2)C1=O`, -2.51%. Consider `O=C(COC(=O)Cc1ccc(Br)cc1)Nc1c(F)c(F)c(F)c(F)c1F`, for which the activity change was 1.31%. The same measure for `CCOC(=O)c1sc(/N=C/C2=C(O)CC(C)(C)CC2=O)c(C(=O)OCC)c1C`: -0.173%; for `Oc1ccc(/C=N/Nc2nc(-c3ccccc3F)nc3ccccc23)c(O)c1`: -71.7% (active); for `Cc1ccc(-c2c(N)nc3ncccn23)cc1`: -9.22%.

Turning to `Cc1ccc(S(=O)(=O)n2oc(=O)c(C3CCCCC3)c2N)cc1`, the activity change was -78.3% (active).

Consider `Cc1cccc(NS(=O)(=O)c2ccc(C)c(C(=O)NCc3cccnc3)c2)c1`, for which the activity change is -0.175%.

In the case of `CCCCn1nnnc1C1(C)CCC(=O)N1Cc1ccc(OC)c(OC)c1` (stereo not given), the activity change was -14.1%. For `COc1cccc(-n2c(SCC(=O)NC3CCS(=O)(=O)C3)nc3ccccc3c2=O)c1` (stereo not given), the activity change was -0.378%.

Turning to `CCCCNS(=O)(=O)c1ccc2nc(SCC(=O)Nc3cc(C)cc(C)c3)[nH]c2c1`, the activity change was -4.15%. The same measure for `CC(=O)N1c2ccc(S(=O)(=O)N3CCC(C(=O)NCc4ccc(F)cc4)CC3)cc2CC1C` (stereo not given): -0.504%; for `Cc1nc(N=C(N)N)nc2c(C)cccc12`: -72.7% (active); for `COc1ccc(-n2c(C)cc(C(=O)CN3C(=O)NC4(CCc5ccccc54)C3=O)c2C)cc1` (stereo not given): -14.9%.

With `COC(=O)[C@@]12C[C@@H](CC(=O)N3CCC(c4ccccc4)CC3)C(=O)N(Cc3ccccc3)C1=CCC(C)(C)C2`, the activity change is -15.9%. The same measure for `Nc1ncnc2c1ncn2[C@@H]1O[C@H](CNCc2cccn2-c2nccs2)[C@@H](O)[C@H]1O`: 0.147%; for `CCN(CC)c1ccc(/C=N/NC(=O)c2cnccn2)c(O)c1`: -91.7% (active). The same measure for `C=C1C(=O)OC2C1CCC(C)=CCCC1(C)OC21` (stereo not given): 10.7%; for `COc1ccc(NC(=O)C(c2ccncc2)n2c(=O)c(-c3cc4ccccc4[nH]3)nc3ccccc32)cc1` (stereo not given): 18.4%; for `CSCCC(NC(=O)c1ccco1)C(=O)Nc1cc(C)ccn1` (stereo not given): -1.3%.

In the case of `O=C(C[C@H]1CC[C@@H](NC(=O)c2ccncc2)[C@@H](CO)O1)NCC1CC1`, the activity change was 8.47%. For `CCCNC(=O)c1cc(C2CCCCN2S(=O)(=O)c2cn(C)cn2)on1` (stereo not given), the activity change is 0.952%. The same measure for `CCCc1c(C(=O)Nc2ccc(F)cc2)cnn1-c1ccccc1`: 1.46%.

For the compound `C/C(=N/NC(=O)CCc1ccccc1)c1ccco1`, the activity change is 2.7%. Turning to `Cc1cccc(-n2cnc(C(=O)NNC(=S)Nc3ccccc3)c2)n1`, the activity change was -90.4% (active). `COc1ccc(S(=O)(=O)Nc2ccc(F)cc2)c(C)c1C`: the activity change is -0.291%.

With `COc1ccc(Cc2nnc(SCC(=O)Nc3ccc(C)c(Cl)c3)[nH]c2=O)cc1`, the activity change is 6.59%. For `CO[C@@H]1CN(C)C(=O)c2cc(NC(=O)C3CC3)ccc2OC[C@H](C)N(C(=O)CN2CCOCC2)C[C@@H]1C`, the activity change is -0.378%. The same measure for `C[C@H](NC(=O)[C@@H]1CCCN1C(=O)[C@@H]1CCCN1C(=O)c1ccccc1)c1ccccc1`: 0.523%; for `COc1ccc(Cc2nnc(N/N=C/c3ccccc3O)[nH]c2=O)cc1OC`: -85.7% (active). The same measure for `CCOC(=O)[C@]12CCCC=C1N(CCC1=CCCCC1)C(=O)[C@H](CC(=O)N1CCSCC1)C2`: -5.61%. The same measure for `CC(=O)N1CCCc2cc(S(=O)(=O)N3CCCC(C(=O)N4CCN(c5cccc(Cl)c5)CC4)C3)ccc21` (stereo not given): -12.9%; for `C[C@H]1COc2cc(N3CCSCC3)ccc2S(=O)(=O)N1`: 3.55%. For `Cc1cc(NC(=O)CSc2nnc(-c3ccc(Cl)s3)o2)no1`, the activity change was -86.8% (active). With `O=C1NC[C@H](CCCCN2C[C@H](Cc3ccc(O)cc3)N(CC3CCCCC3)C(=O)C2=O)N(CCc2ccccc2)C1=O` the figure was 3.83%.

On to `CCCc1nc2ccccc2n1C(C)C(=O)NC(C)(C)C` (stereo not given), for which the activity change is -4.69%. The same measure for `CCOC(=O)N1CCN(C(=O)COc2ccc3oc4c(c3c2)CCCC4)CC1`: -10.2%. Turning to `CCOC(=O)[C@]12CCCC=C1N(CCC1=CCCCC1)C(=O)[C@H](CC(=O)N1CCCCC1)C2`, the activity change is -1.85%.
